Measurements from PubChem BioAssay (Tox21).
Results filed as inconclusive are left out. The source made the active and inactive calls. Unless noted, the call rests on the fitted dose curve.

Legend:
[1] = Nuclear factor erythroid 2-related factor 2/antioxidant responsive element (Nrf2/ARE) small molecule agonists: qHTS cell viability counter screen in human keratinocytes (AID 1919968; active means well fitted curve in the direction sought with a large enough effect in the repeat runs; an effect the other way counts as inactive or inconclusive; further: nearly all actives have a fitted effect of over 55% in size)
Procedure, shortened: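 Parallel cytotoxicity read: KeratinoSens HaCaT cells, compound treatment 23 h, viability by CellTiter-Fluor fluorescence 1 h post-reagent.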

[2] = Nuclear factor erythroid 2-related factor 2/antioxidant responsive element (Nrf2/ARE) small molecule agonists: luciferase reporter gene qHTS assay in human keratinocytes (AID 1919969); further: nearly all actives have a fitted effect of over 35% in size; further: potency means the concentration at half of the fitted maximal effect
[3] = biological target: Gonadotropin-releasing hormone receptor (Homo sapiens) (UniProt P30968); assay: Human gonadotropin-releasing hormone receptor (GnRHR) small molecule agonists, calcium flux assay in GnRHR-HEK293 cells (AID 1920063); further: nearly all actives have a fitted effect of over 35% in size
Chain of Gonadotropin-releasing hormone receptor (Homo sapiens) (P30968 whole entry, looked up): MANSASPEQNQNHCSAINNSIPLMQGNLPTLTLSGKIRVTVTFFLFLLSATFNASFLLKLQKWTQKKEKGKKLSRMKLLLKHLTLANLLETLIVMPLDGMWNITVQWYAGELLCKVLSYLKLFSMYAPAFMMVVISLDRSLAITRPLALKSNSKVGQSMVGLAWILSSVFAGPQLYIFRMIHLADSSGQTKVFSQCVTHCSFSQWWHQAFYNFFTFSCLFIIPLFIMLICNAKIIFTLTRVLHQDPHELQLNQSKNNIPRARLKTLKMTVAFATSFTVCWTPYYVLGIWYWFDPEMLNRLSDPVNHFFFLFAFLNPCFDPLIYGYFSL
Procedure, shortened: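 Calcium flux, agonist mode, human GnRHR stably integrated in HEK293; dye 1 h at 37 C before compound; Ex/Em=480/540 kinetic read, 3 min; 15 concentrations, triplicate.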

[4] = biological target: KiSS-1 receptor (Homo sapiens) (UniProt Q969F8); assay: Human kisspeptin (KISS1R) small molecule agonists, calcium flux assay in KISS1R-HEK293 cells (AID 1920064; active means well fitted curve in the direction sought with a large enough effect in the repeat runs; an effect the other way counts as inactive or inconclusive)
Chain of KiSS-1 receptor (Homo sapiens) (Q969F8 whole entry, looked up): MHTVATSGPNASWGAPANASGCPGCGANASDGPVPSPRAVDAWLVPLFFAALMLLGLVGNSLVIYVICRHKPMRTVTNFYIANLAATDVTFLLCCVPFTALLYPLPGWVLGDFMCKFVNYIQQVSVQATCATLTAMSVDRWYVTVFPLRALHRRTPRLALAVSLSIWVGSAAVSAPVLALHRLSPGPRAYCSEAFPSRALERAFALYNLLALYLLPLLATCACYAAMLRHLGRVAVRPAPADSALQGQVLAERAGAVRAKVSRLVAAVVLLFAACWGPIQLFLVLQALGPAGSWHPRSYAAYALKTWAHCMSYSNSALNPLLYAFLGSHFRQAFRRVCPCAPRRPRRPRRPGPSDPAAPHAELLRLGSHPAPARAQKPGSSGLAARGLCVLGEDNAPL
Procedure, shortened: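 Triplicate 15-concentration series were applied to dye-loaded human KISS1R HEK293 cells, and agonist-evoked calcium fluorescence was captured for 3 min.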

[5] = G protein-coupled receptor (GPCR) small molecule agonists, calcium flux assay: HEK293 wild type cell line counter screen (AID 1920065)
Procedure, shortened: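 Non-specific calcium responders were flagged by adding DMSO-dissolved compounds to dye-loaded cells and reading 480/540 nm fluorescence each second for 3 min; ATP served as positive control.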

[6] = p53 small molecule agonists, cell-based qHTS assay with human liver microsomes (AID 1963577);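 further: p53 response element beta-lactamase reporter cells with liver microsomes plus NADPH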
Procedure, shortened: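 With metabolic activation: human liver microsomes (0.5 mg/mL final) plus NADPH (0.5 mg/mL final) added alongside compounds to p53RE-bla cells; 16 h 37 C exposure; beta-lactamase read by LiveBLAzer fluorescence.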

[7] = p53 small molecule agonists, cell-based qHTS assay with human liver microsomes: qHTS cell viability counter screen (AID 1963579); further: nearly all actives have a fitted effect of over 45% in size
Procedure, shortened: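 Metabolic activation used human liver microsomes and NADPH, both 0.5 mg/mL final, over 16 hours at 37 C on p53RE-bla cells (4,000/well). Cytotoxicity measured by CellTiter-Glo luminescence, 30 min at room temperature.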

[8] = p53 small molecule agonists, cell-based qHTS assay with rat liver microsomes: qHTS cell viability counter screen (AID 1963580); further: nearly all actives have a fitted effect of over 45% in size
Procedure, shortened: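 Counter screen for cytotoxicity under metabolic activation: rat liver microsomes and NADPH, 0.5 mg/mL final each, added with compounds to p53RE-bla HCT-116 cells; 16 h at 37 C, then ATP luminescence read.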

[9] = p53 small molecule agonists, cell-based qHTS assay (AID 1963582; active means well fitted activation curve with a large enough effect in the signal ratio in the repeat runs, not every such curve was filed as active; the % refers to the signal ratio)
Procedure, shortened: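 Beta-lactamase reporter cells (p53RE-bla) treated with compounds for 16 h at 37 C; FRET substrate, 2 h, room temperature; fluorescence intensity.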

[10] = biological target: 5-hydroxytryptamine receptor 2A (Homo sapiens) (UniProt P28223); assay: 5-hydroxytryptamine receptor 2A (HTR2A) small molecule antagonists, cell-based qHTS assay (AID 1963586); further: nearly all actives have a fitted effect of over 45% in size; further: potency means the concentration at half of the fitted maximal effect
Chain of 5-hydroxytryptamine receptor 2A (Homo sapiens) (P28223 whole entry, looked up): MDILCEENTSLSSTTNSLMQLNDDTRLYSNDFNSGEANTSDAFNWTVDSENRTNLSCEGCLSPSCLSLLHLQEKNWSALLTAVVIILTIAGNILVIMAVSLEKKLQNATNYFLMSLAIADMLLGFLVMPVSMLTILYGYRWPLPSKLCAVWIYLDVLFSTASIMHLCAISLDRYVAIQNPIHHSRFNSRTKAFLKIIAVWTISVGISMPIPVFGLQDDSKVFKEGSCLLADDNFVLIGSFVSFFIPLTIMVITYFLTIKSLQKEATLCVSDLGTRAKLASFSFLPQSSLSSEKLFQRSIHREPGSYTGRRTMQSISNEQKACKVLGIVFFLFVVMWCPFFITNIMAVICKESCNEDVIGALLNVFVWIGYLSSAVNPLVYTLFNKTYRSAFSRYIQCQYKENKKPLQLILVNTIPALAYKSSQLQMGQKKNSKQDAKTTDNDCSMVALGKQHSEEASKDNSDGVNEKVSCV
Procedure, shortened: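 CHO cells stably expressing human HTR2A were plated for 18 h at 37 C, then loaded with calcium dye for 1 h. Compounds were preincubated 5 min at room temperature before DOI (4 nM solution) was added. Kinetic fluorescence was read for 3 min.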

[11] = biological target: 5-hydroxytryptamine receptor 2A (Homo sapiens) (UniProt P28223); assay: 5-hydroxytryptamine receptor 2A (HTR2A) small molecule agonists, cell-based qHTS assay (AID 1963587); further: nearly all actives have a fitted effect of over 30% in size
Procedure, shortened: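 HTR2A-CHO cells, plated 18 h at 37 C/5% CO2, dye-loaded 1 h at 37 C; compounds in DMSO added by pin tool (agonist mode). Intracellular calcium flux read as kinetic fluorescence on FDSS over 2 min at 1 s intervals.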

[12] = biological target: Muscarinic acetylcholine receptor M1 (Homo sapiens) (UniProt P11229); assay: Cholinergic receptor muscarinic 1 (CHRM1) small molecule antagonists, cell-based qHTS assay (AID 1963588); further: nearly all actives have a fitted effect of over 40% in size; further: potency means the concentration at half of the fitted maximal effect
Chain of Muscarinic acetylcholine receptor M1 (Homo sapiens) (P11229 whole entry, looked up): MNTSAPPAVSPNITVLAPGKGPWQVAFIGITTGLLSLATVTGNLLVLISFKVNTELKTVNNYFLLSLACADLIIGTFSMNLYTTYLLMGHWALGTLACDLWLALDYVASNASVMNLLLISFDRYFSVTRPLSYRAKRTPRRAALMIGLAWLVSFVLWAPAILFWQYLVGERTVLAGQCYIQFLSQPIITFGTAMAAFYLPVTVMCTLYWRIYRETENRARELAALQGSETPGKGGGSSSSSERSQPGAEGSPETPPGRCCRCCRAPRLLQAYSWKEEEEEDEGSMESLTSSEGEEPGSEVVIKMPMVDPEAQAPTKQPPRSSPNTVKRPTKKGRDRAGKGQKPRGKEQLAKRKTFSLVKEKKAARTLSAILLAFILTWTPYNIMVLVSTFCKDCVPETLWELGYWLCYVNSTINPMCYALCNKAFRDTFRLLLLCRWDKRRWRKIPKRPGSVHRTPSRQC
Procedure, shortened: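 Compounds were tested at 15 concentrations in three independent runs. Dye-loaded CHRM1-CHO cells were exposed 5 min at room temperature before stimulation by acetylcholine added at 50nM. Intracellular calcium was read kinetically on FDSS for 3 min.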

[13] = biological target: Muscarinic acetylcholine receptor M1 (Homo sapiens) (UniProt P11229); assay: Cholinergic receptor muscarinic 1 (CHRM1) small molecule agonists, cell-based qHTS assay (AID 1963589); further: nearly all actives have a fitted effect of over 35% in size
Procedure, shortened: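 qHTS, 15-point titration, 3 independent runs: compounds pin-transferred onto dye-loaded CHRM1-CHO cells (human M1), calcium fluorescence followed every second to detect agonism.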

[14] = biological target: Beta-2 adrenergic receptor (Homo sapiens) (UniProt P07550); assay: Adrenergic beta2 receptor (ADRB2) small molecule antagonists, cell-based qHTS assay (AID 1963592); further: series mostly up to about 92 µM; nearly all actives have a fitted effect of over 50% in size
Chain of Beta-2 adrenergic receptor (Homo sapiens) (P07550 whole entry, looked up): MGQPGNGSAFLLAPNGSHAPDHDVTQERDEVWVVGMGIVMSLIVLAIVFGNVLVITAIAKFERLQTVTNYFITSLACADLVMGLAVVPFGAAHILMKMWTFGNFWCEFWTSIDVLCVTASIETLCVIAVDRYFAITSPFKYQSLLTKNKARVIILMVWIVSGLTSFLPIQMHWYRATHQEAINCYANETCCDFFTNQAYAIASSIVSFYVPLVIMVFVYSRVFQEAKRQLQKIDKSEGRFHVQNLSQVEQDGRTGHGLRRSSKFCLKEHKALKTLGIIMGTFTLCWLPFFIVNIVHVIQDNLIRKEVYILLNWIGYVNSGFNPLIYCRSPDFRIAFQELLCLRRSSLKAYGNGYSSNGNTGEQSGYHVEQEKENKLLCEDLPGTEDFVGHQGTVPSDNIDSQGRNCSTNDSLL
Procedure, shortened: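 Assay format: CHO-ADRB2 cells, 18-20hr seeding at 37C/5% CO2, then compound plus 1nM isoproterenol agonist mix for 0.5hr RT. Homogeneous time-resolved fluorescence cAMP detection after 1hr, expressed as 665/615 nm ratio.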

[15] = biological target: D(2) dopamine receptor (Homo sapiens) (UniProt P14416); assay: Dopamine D2 receptor (DRD2) small molecule agonists, cell-based qHTS assay (AID 1963594); further: nearly all actives have a fitted effect of over 35% in size
Chain of D(2) dopamine receptor (Homo sapiens) (P14416 whole entry, looked up): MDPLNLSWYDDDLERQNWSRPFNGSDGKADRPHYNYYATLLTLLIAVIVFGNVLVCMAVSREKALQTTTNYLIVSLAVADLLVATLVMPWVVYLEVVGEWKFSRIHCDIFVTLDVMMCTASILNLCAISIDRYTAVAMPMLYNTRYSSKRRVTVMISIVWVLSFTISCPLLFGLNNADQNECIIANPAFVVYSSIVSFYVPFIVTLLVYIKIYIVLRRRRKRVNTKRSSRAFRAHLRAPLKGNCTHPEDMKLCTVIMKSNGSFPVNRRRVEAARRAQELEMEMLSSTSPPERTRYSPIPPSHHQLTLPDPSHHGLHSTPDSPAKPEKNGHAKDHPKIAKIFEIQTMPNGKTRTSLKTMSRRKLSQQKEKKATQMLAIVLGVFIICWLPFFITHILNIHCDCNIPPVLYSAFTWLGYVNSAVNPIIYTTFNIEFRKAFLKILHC
Procedure, shortened: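 HEK293 cells stably expressing DRD2 were cultured 24 h at 37 C, then given Ro20-1724 (0.1 mM final) and compounds for 10 min at room temperature. NKH477 (200nM) was then added for 30 min. cAMP was read by HTRF.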

[16] = biological target: D(2) dopamine receptor (Homo sapiens) (UniProt P14416); assay: Dopamine D2 receptor (DRD2) small molecule antagonists, cell-based qHTS assay (AID 1963595; active means well fitted inhibition curve with a large enough effect in the signal ratio in the repeat runs, with a control signal flat; the % refers to the signal ratio)
Procedure, shortened: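 Human DRD2 antagonist qHTS measuring cAMP by HTRF. The cells are exposed to compound for 10 min, then to NKH477 (200 nM) and quinpirole (12 nM) for 30 min at RT, with Ro20-1724 (0.1 mM) present throughout.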

[17] = p53 small molecule agonists, cell-based qHTS assay: qHTS cell viability counter screen (AID 1963581); further: nearly all actives have a fitted effect of over 45% in size
Procedure, shortened: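 Multiplexed with the reporter read, a CellTiter-Glo step (30 min, room temperature) gauges ATP-based viability of HCT-116 p53RE-bla cells after 16 h compound incubation at 37 C.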

[18] = cAMP Responsive Elements (CRE) small molecule agonists, cell-based qHTS assay (AID 1963590)
Procedure, shortened: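 Quantitative HTS for CRE agonists: HEK 293T CRE-bla cells, overnight plating, 3 h compound incubation at 37 C/5% CO2, then 2 h room-temperature LiveBLAzer B/G FRET substrate loading.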

[19] = cAMP Responsive Elements (CRE) small molecule antagonists, cell-based qHTS assay (AID 1963591; active means well fitted inhibition curve with a large enough effect in the signal ratio in the repeat runs, not every such curve was filed as active; the % refers to the signal ratio)
Procedure, shortened: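 Fluorescence intensity from cleaved LiveBLAzer B/G substrate (2 h, room temperature) quantified CRE-bla activity in HEK 293T cells exposed 3 h to compound with 0.25 uM final NKH477.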

Measured: Potency

C=CCOC(=O)/C=C\C(=O)OCC=C
active: [2] 24.8 µM
not listed: [17] | [18] | [19]
inactive: all other assays above

COc1ccc(CCN(C)CCCC(C#N)(c2cc(OC)c(OC)c(OC)c2)C(C)C)cc1OC (configuration not stated)
not listed: [7] | [10] | [11] | [12] | [15] | [18] | [19]
inactive: all other assays above

N[C@@H](Cc1cc(I)c(O)c(I)c1)C(=O)O
not listed: [11] | [15] | [17] | [19]
inactive: all other assays above

O=C(OCC(COC(=O)c1ccccc1)(COC(=O)c1ccccc1)COC(=O)c1ccccc1)c1ccccc1
not listed: [9] | [10] | [11] | [18] | [19]
inactive: all other assays above

CN(C)CCN(Cc1ccc(Cl)cc1)c1ccccn1
active: [10] 8.18 µM | [12] 7.29 µM
not listed: [7] | [9]
inactive: all other assays above

Cc1nc(-c2ccc(Cl)cc2)oc1COC(C)(C)C(=O)O
not listed: [7] | [9] | [18]
inactive: all other assays above

Cc1cc(=O)[nH]c(=O)[nH]1
not listed: [7] | [14] | [16]
inactive: all other assays above

CC1=C(/C=C/C(C)=C\C=C\C(C)=C\C(=O)O)C(C)(C)CCC1
active: [2] 54.5 µM
inactive: [1] | [3] | [4] | [5] | [6] | [7] | [8] | [17] | [14] | [16]
